Out of some 1,400 compounds screened, about 45 (3%) were called active.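 How the source made its calls: active means half-maximal dose of signal decrease from fit no higher than ten times the top valid tested dose; inconclusive means fit invalid, or curve flat with 30 to 70% inhibition; inactive means the rest.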 Not all results are given here. Entries with a potency or affinity are not part of this list.
These molecules were tested against Lysine-specific demethylase 4A (Homo sapiens) (UniProt O75164) (assay: JMJD2A histone demethylase inhibitors, dose response, selectivity assay for GASC-1 inhibitor project, biochemical, DELFIA europium, cherry-picked samples (AID 488840;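 further: europium signal reports the dimethyl H3K9 product detected by antibody so inhibitors lower it; 0% = median of neutral control wells and -100% = median of positive control wells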)). Conditions: GST-JMJD2A(1-420) H3K9me3 demethylation; series mostly up to 6 µM; activity change, negative = inhibition: at the top concentration.
Chain of Lysine-specific demethylase 4A (Homo sapiens) (O75164 whole entry, looked up): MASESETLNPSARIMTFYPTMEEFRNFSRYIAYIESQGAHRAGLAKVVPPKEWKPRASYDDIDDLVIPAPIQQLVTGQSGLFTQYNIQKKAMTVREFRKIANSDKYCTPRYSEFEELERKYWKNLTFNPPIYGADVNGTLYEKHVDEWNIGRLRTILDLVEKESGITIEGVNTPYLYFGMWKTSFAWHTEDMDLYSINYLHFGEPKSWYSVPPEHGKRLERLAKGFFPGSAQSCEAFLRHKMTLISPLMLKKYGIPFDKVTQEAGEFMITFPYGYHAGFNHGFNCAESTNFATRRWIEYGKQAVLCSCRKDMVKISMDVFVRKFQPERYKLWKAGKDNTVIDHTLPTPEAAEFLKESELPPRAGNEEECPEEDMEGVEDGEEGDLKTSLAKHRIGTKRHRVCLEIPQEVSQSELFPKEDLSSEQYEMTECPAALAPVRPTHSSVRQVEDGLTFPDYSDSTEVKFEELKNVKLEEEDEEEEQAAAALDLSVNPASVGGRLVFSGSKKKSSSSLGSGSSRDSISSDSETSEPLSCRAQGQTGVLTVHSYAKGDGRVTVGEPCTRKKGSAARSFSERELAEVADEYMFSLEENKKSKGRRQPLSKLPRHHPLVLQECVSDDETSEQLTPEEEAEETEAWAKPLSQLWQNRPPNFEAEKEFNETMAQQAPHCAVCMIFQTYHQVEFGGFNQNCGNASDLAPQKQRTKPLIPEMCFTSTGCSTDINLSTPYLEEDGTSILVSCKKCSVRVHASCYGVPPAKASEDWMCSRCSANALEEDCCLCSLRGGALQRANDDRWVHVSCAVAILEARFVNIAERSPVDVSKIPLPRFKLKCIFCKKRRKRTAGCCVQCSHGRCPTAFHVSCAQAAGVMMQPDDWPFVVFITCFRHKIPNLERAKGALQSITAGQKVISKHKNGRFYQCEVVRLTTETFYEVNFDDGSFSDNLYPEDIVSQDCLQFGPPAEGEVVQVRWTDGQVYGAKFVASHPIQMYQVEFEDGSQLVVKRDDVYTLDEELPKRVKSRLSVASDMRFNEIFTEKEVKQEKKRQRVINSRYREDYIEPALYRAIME

Activity change, negative = inhibition, inactive:
CCOC(=O)Cc1csc(NC(=O)COc2cccc(C)c2)n1 -2.61%
Cc1ccccc1-n1nc(C)c2cc(C(=O)N3CCN(S(=O)(=O)c4ccc(F)cc4)CC3)sc21 -3.6%
Cc1cccc(-c2noc(CCC(=O)NC3CCCC3)n2)c1 -1.01%
COc1ccc(CN2CCCCC2C)c(C)c1C (stereo not given) 2.39%
CC(C)CCN(C(=O)C1=COCCO1)c1c(N)n(Cc2ccccc2)c(=O)[nH]c1=O -0.136%
Cn1c(=O)[nH]c(=O)c2c1nc(NCCCO)n2Cc1ccc(F)cc1 1.84%
COC(=O)COc1ccc(Oc2cc(C)nc(SC)n2)nn1 -1.19%
Cc1ccc2c(c1)N(CC(=O)NCC1CCCO1)C(=O)C(C(C)C)O2 (stereo not given) 5%
C=CCn1c(N)c(-c2nc3ccccc3n2C)sc1=S 3.81%
COc1ccc(C(=O)N2CCCC(c3nc(-c4ccc(OC)c(OC)c4)no3)C2)c(OC)c1 (stereo not given) -2.52%
O=C(NCCCN1CCOCC1)c1cccc(S(=O)(=O)N2CCc3ccccc3C2)c1 0.16%
O=C(Nc1cc(S(=O)(=O)N2CCOCC2)ccc1N1CCCC1)c1ccc(F)cc1 3.87%
O=C(COC(=O)c1cccc(S(=O)(=O)NCc2ccccc2)c1)Nc1ccccc1OC(F)F 0.665%
c1coc(CSCc2cn3cccnc3n2)c1 5.39%
COC(=O)[C@]1(C)N[C@H](CN(C)C(=O)Nc2ccc(F)cc2)[C@@H]2C(=O)N(C)C(=O)[C@@H]21 -4.71%
Cc1cccc(NC(=O)C2CCCN(S(=O)(=O)c3c(C)nn(C)c3C)C2)n1 (stereo not given) -2.26%
CN(C(=O)c1ccc(Cl)c([N+](=O)[O-])c1)C1(C)CCS(=O)(=O)C1 (stereo not given) 1.09%
O=C1NC(=S)N/C1=C/c1cc2c(cc1[N+](=O)[O-])OCO2 3.33%
N#CC1(NC(=O)Cn2ncc(Cl)c(Cl)c2=O)CCCCC1 0.808%
CCOC(=O)C1=C(C)N(C)C(C)=C(C(=O)OCC)C1c1cccnc1 13.7%
COc1cccc(CNC(=O)c2cc3c(cc2Cl)N2CCCCCC2=NS3(=O)=O)c1 -0.22%
C#CCOCCOCCOCCNc1nc(N2CCN(C(=O)CCCCCCCCCCNC(=O)[C@H](CCCCN)n3cc(CCO)nn3)CC2)nc(N2CCN(C(=O)CCCCCCCCCCNC(=O)[C@H](CCCCN)n3cc(C[C@@H](C)CC)nn3)CC2)n1 21.3%
C#CCOCCOCCOCCNc1nc(N2CCN(C(=O)CCCCCCCCCCNC(=O)[C@H]([C@@H](C)CC)n3cc(CCCCN=C(N)N)nn3)CC2)nc(N2CCN(C(=O)CCCCCCCCCCNC(=O)[C@H](CCCCN)n3cc(C)nn3)CC2)n1 4.37%
O=C1C=C(NCc2ccc3c(c2)OCO3)CC(c2ccccc2)C1 (stereo not given) 8.95%
Cc1cc(C(F)(F)F)nn1C(=O)c1cccnc1Cl -3.32%
O=C(NCCCNCCCNC(=O)c1ccc(/C=N/O)nc1)c1ccc(/C=N/O)nc1 14%
COC(=O)CSC1=C(C#N)C(c2ccsc2)CC(=O)N1 (stereo not given) 0.445%
COc1ccc(N2C(=O)CSC23CCCCC3)cc1 1.88%
Cc1cccnc1Nc1nc(-c2ccc(O)cc2)cs1 4.45%
COc1ccc(/C=C(/C(=O)NCc2ccccc2)c2ccccc2)cc1 -0.518%
Cc1cccc(NC(=S)N2CCN(Cc3ccc4c(c3)OCO4)CC2)c1C -13%
CC1(C)[N+]([O-])=C2C(=[N+]([O-])C1(C)C)c1ccccc1/C2=N\O -8.61%
O=C1NCCN1CCNS(=O)(=O)c1ccccc1[N+](=O)[O-] -0.557%
Cc1ccc(NC(=O)COC(=O)c2ccco2)cc1S(=O)(=O)N1CCOCC1 -1.17%
Cc1ccc(/C=N/NC(=O)c2ccc(C(=O)N/N=C/c3ccc(C)s3)o2)s1 2.44%
CC(C)C[C@@H]1CN=C(N)N1C[C@@H]1CCCN1C[C@H](C)N1C[C@@H](Cc2ccccc2)N(CCc2ccc(Cl)c(Cl)c2)C1=N 25.9%
Cc1ccc(S(=O)(=O)N2CCOCC2)cc1C(=O)NNC(=O)c1ccoc1C 1.14%
COCCCNC(=O)CC1C[C@H](C(=O)N2CCOCC2)[C@@]2(C)c3[nH]c4ccccc4c3CCN2C1=O (stereo not given in full) 7.23%
Cc1noc(C)c1CCC(=O)N1CCCC(CCC(=O)NCc2ccccc2F)C1 (stereo not given) -5.05%
COCCn1c(N)c(C(=O)NCC2CCCO2)c2nc3ccccc3nc21 (stereo not given) 5.88%
Cn1c(=O)c2c(nc(NC3CCCCC3)n2Cc2ccccc2)n(C)c1=O -1.32%
CC(=O)C[C@@H](O)CC(=O)[C@@H]1OC(=O)[C@@H](C)C/C=C\Cc2ccccc21 -0.669%
CCN1C(=O)C(CC(=O)Nc2ccc(OC)cc2)N(CCc2ccccc2F)C1=S (stereo not given) -0.736%
COC(=O)C1CC(O)CN1C(=O)NC1CCCCC1 (stereo not given) -1.32%
CNc1nc2c(c(=O)[nH]c(=O)n2C)n1CCCc1ccccc1 -6.12%
CCCCn1c(=O)[nH]c(=O)c2c1nc(-c1cc(Cl)c(OC)c(OC)c1)n2C 1.79%
COc1ccc(/C=N/NS(=O)(=O)c2ccc(NC(C)=O)cc2)cc1 3.47%
N/C(=N\S(=O)(=O)c1cc(C(F)(F)F)cc(C(F)(F)F)c1)c1ccccc1 -1.03%
C[C@@H]1CN([C@@H](C)CO)C(=O)c2cc(NC(=O)Nc3ccc4c(c3)OCO4)ccc2O[C@H]1CN(C)S(=O)(=O)c1ccc(F)cc1 -2.55%
COC(=O)c1ccc(CSc2nc3sc(C(=O)O)c(C)c3c(=O)[nH]2)cc1 1.96%
CC1CCN(C(=S)NC(=O)c2cccc([N+](=O)[O-])c2)CC1 -0.366%
COc1ccccc1CNC(=O)COc1ccc(S(=O)(=O)N2CCOCC2)cc1C -1.64%
O=C(CN1C(=O)c2ccccc2C1=O)NCC1COc2ccccc2O1 (stereo not given) 4.76%
O=C(NC1CC2CCC1C2)C1COc2ccccc2O1 (stereo not given) -5.22%
COc1ccccc1/C=C1\SC(=S)N(CCC(=O)NNC(=O)c2ccccc2OC)C1=O -0.634%
CNC[C@@H]1Oc2c(NC(=O)Nc3ccccc3)cccc2C(=O)N([C@@H](C)CO)C[C@H]1C 0.201%
N#Cc1cc(-c2ccccc2)nnc1Sc1ccccc1 -0.75%
COc1ccc(OCC(=O)N2CCC3(CC2)CC(=O)c2ccccc2O3)cc1 -2.29%
Cc1ccc(S(=O)(=O)N2[C@@H](c3ccc(Br)cc3)C(C(=O)O)=CC[C@H]2c2cccc(Cl)c2)cc1 4.46%
CCc1ccc([C@@H]2CC=C(C(=O)O)[C@H](c3ccc(Br)cc3)N2S(=O)(=O)c2ccc(C)cc2)cc1 -3.98%
